Screening results (PubChem)
In the library only some 1.5% were active in any assay of this set; here they are far more common.
WRN helicase inh: WRN helicase (human) inhibition | Potency, µM (highest dose often 114 µM), for the others: at the top dose activity change, negative = inhibition, usual class: inhibitors | 360,000 tested, 0.46% active | Q14191 | WRN helicase unwinding, fluorescent forked duplex, kinetic | AID 651768; also: potency is read from the fitted curve at half-maximal effect; nearly all actives have a fitted effect of over 55% in size
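Primary qHTS, 1536-well format. 20 nM WRN + compound, 15 min RT; start with 100 nM forked fluorophore/quencher duplex, 2 mM ATP (final); kinetic read ex 525/em 598 nm.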
FEN1 inh: inhibitors of human flap endonuclease 1; P39748; Recombinant FEN1 flap cleavage, fluorescence, 15 min; Potency, µM (highest dose often 114 µM), for the others: at the top dose activity change, negative = inhibition, actives largely listed as inhibitors; 390,000 tested, 0.35% active; AID 588795; also: potency is read from the fitted curve at half-maximal effect; nearly all actives have a fitted effect of over 65% in size
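Concentration–response screening of FEN1 (10 nM): 15 min compound preincubation at room temperature, reaction started with 50 nM substrate and read at 0 and 15 min. Corrected, normalized data were fitted by a four-parameter Hill equation.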
APEX1 inh: inhibitors of human APE1 endonuclease | P27695 | recombinant APE1, TAMRA/BHQ-2 abasic DNA cleavage fluorescence | Potency, µM (highest dose often 65.8 µM), for the others: top-dose activity change, negative = inhibition, actives largely listed as inhibitors | 350,000 tested, 0.35% active | AID 2517;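 also: potency is read from the fitted curve at half-maximal effect; plate controls were vehicle for no effect and reference inhibitor for full effect; nearly all actives have a fitted effect of over 55% in size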
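Incision of a quenched TAMRA/BHQ-2 THF abasic-site duplex (50 nM) by 0.75 nM APE1, after 15 min compound preincubation, measured as fluorescence increase over three 60 s reads. Values normalized to buffer, DMSO and NSC13755 control wells.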
RECQ1 helicase: blocks DNA unwinding by human RECQ1; Potency, µM (doses to about 57.3 µM), without a hit: at the top dose activity, negative = inhibition, hits mostly inhibitors; RECQ1 DNA unwinding, red fluorescence kinetic read; AID 2549; 240,000 tested, 0.54% active; P46063;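 also: potency is read from the fitted curve at half-maximal effect; plate controls were vehicle for no effect and no enzyme for full effect; nearly all actives have a fitted effect of over 30% in size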
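50 nM RECQ1T1 preincubated 15 min with compound in Tris pH 8.0 buffer with MgCl2, DTT, Tween-20 and 2.5 ug/ml poly(dI-dC); started with 200 nM TAMRA/BHQ-2 forked duplex and 2 mM ATP. Unwinding read as fluorescence (525/598 nm), two reads 2 h apart.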
PI5P4K alpha inh: PI5P4K alpha (human) kinase inhibition; 330,000 tested, 1.2% active; AID 652105; max response, %; P48426; PI5P4Kalpha enzyme, ADP-Glo luminescence, 60 min; hits give low values; active = max response of -50% or lower; inconclusive = between -30% and -50%; inactive = -30% or higher; also: value at the top dose of about 77 µM
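PI5P4Kalpha ADP-Glo assay; 5 microM ATP final; 60 min RT reaction; HEPES pH 7.4/EGTA/CHAPS, 5% DMSO; controls lacking substrate or enzyme; luminescent end-point.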
BLM inh: Bloom syndrome helicase (human) inhibition. P54132. recombinant BLM DNA unwinding, fluorescence dequenching. Potency, µM (top dose mostly 56.1 µM), for inactives: at the top dose activity change, negative = inhibition, usual class: inhibitors. 350,000 tested, 0.2% active;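 also: potency is read from the fitted curve at half-maximal effect; plate controls were vehicle for no effect and no enzyme for full effect; nearly all actives have a fitted effect of over 35% in size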
Target sequence (P54132 whole entry, looked up): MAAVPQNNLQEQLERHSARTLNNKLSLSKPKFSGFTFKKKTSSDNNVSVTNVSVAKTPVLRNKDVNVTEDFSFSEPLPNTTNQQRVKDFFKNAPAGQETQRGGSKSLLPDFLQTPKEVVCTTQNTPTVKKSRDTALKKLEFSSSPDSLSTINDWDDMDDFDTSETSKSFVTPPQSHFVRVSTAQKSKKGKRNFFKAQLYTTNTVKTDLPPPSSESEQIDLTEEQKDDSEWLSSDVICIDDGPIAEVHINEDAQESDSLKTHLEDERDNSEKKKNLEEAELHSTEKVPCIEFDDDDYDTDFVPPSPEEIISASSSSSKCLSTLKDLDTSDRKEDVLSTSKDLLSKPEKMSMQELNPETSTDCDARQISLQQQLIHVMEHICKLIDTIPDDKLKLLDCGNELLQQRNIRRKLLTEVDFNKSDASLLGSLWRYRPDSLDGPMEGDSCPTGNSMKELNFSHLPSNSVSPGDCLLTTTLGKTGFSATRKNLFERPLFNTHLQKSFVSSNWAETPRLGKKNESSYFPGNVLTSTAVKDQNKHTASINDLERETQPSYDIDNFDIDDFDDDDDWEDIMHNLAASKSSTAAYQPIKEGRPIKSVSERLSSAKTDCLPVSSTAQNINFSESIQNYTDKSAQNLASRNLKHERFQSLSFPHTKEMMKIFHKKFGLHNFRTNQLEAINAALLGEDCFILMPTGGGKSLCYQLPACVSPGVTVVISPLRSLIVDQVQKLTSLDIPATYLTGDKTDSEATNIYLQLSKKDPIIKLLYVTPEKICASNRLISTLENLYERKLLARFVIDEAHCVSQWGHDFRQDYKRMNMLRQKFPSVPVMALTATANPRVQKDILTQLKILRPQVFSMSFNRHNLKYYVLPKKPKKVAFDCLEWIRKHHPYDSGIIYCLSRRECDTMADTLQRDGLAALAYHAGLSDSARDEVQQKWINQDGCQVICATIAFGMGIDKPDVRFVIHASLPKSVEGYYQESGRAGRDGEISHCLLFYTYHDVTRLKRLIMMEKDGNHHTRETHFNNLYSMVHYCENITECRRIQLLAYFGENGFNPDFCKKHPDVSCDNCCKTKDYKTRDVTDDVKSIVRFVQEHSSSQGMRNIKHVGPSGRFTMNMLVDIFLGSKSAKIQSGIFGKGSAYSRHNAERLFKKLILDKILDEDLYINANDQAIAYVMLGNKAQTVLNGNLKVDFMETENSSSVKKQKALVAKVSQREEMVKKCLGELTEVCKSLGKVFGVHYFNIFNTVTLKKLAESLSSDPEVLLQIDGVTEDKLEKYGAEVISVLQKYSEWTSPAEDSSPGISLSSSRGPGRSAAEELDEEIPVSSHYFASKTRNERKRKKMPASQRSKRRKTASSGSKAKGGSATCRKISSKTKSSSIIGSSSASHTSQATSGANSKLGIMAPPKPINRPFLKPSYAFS
The depositor's hits bear a star; i = inactive; ? = inconclusive; . = not tested or not shown; [ ] = remark or other dose. Unless noted, calls follow the shape of the dose curve; as a rule, active = well fitted curve in the direction sought with a large enough effect; inconclusive = small, poorly fitted or top-dose-only effect, or another doubt; inactive = no such curve, though single readings can be large; an effect the other way counts as inactive or inconclusive. Unless noted, % is scaled to controls: 0 for no effect and ±100 for the full control effect.

SMILES	WRN helicase inh	FEN1 inh	APEX1 inh	RECQ1 helicase	PI5P4K alpha inh	BLM inh
COc1ccc(NC(=O)CSc2nc3ccccc3n2Cc2cccc(OC)c2)cc1	.	27.8%	.	.	.	-2.6%
CCOC(=O)c1c(-c2ccc(Br)cc2)csc1NC(=O)c1ccccc1F	.	-0.1%	.	.	.	-3.2%
CN(C)CCNC(=O)c1cccc2[nH]c(-c3ccncc3)nc12	3.5%[11.6 µM]	44.7µM*	.	.	-2.8	.
O=C(CN1C(=O)CSC1=O)Nc1ccc2c(c1)OCCO2	-1.0%	-6.9%	-1.5%	-2.0%	-55.4*	-3.1%
CC(Nc1oc(-c2ccccc2)nc1-c1ccc(C(F)(F)F)cc1)c1ccccc1 (configuration not stated)	.	.	3.1%	10.4%	.	1.7%
CC1(C)CC2CC(C)(CN2C(=O)COC(=O)c2ccc(O)cc2O)C1 (configuration not stated)	-9.6%	-8.2%	10.6µM*	.	-1.2	.
COc1ccc(OC)c(/C=C/c2[nH]c(=O)[nH]c(=O)c2[N+](=O)[O-])c1	-6.5%	-5.5%	-14.0%	.	-76.6*	-5.6%
Cc1ccc(-c2[nH]c(=S)[nH]c(=O)c2C#N)cc1	-6.7%	12.2%	14.1%	11.0%	-72.4*	-3.4%
O=C(O)c1ccc2c(c1)N(Cc1ccccc1)C(=O)c1ccccc1S2=O (configuration not stated)	5.5%	11.0%	1.7%	-1.4%	-20.6	-3.0%
N=C1/C(=C\c2ccc(OC(=O)c3ccco3)cc2)C(=O)N=C2SC=NN12	?	0.2%	-2.9%	-0.6%	?	-1.8%
O=c1[nH]c(/C=C/c2ccc([N+](=O)[O-])cc2)c([N+](=O)[O-])c(=O)[nH]1	-24.5%	-17.6%	10.9%	.	-66.5*	-7.9%
C=C[C@@]1(C)CC(=O)[C@]2(O)[C@@]3(C)[C@H](O)CCC(C)(C)[C@@H]3[C@H](O)[C@H](OC(C)=O)[C@@]2(C)O1	.	.	-6.3%	-14.0%	.	-0.5%
NC(=O)c1cc[n+](CC2=C(C(=O)[O-])N3C(=O)[C@@H](NC(=O)Cc4cccs4)[C@H]3SC2)cc1	.	.	-2.8%[21 µM]	.	.	.
COc1cc(C2C(C#N)=C(N)Oc3n[nH]c(-c4cccnc4)c32)cc(Br)c1O (configuration not stated)	-7.5%	-6.0%	2.3%	i	-63.5*	-0.1%
O=C(COc1ccccc1Cl)Nc1ccc(C(=O)O)cc1NC(=O)COc1ccccc1Cl	-27.0%	-0.5%	-0.1%	.	-64.3*	-6.2%
O=C(CCc1ccc(S(=O)(=O)N2CCOCC2)cc1)N/N=C/c1ccc(O)c(O)c1O	79.4µM*	?	?	-2.0%	?	-28.6%
N#C/C(=C\c1ccc(O)c(O)c1)C(=O)N1CCc2ccccc21	17.8µM*	?	-6.2%	.	-19.0	.
Oc1[nH]c(=S)sc1C=C1N=c2ccccc2=N1	-18.3%	-27.5%	-5.2%	10.4%	-20.6	-4.4%
O=C(c1ccc(Cl)cc1)C1C2C(=O)N(c3ccccc3)C(=O)C2C2CCCN21 (configuration not stated)	2.2%	-2.2%	-4.8%	-7.5%	3.2	-6.9%
COc1cccc(CNC(=O)CN2N=C(c3ccc(C)cc3)CCC2=O)c1	.	21.8%	.	.	.	-6.9%
Oc1ccc(Br)cc1C1C=C(c2ccc3c(c2)OCO3)NC(c2cccc(F)c2)N1 (configuration not stated)	.	-25.6%	.	.	.	.
CC1=Nc2ccccc2/C1=C\c1sc(Nc2ccc(C)cc2)nc1O	-3.7%	-18.4%	-3.0%	-4.2%	-66.1*	-9.1%
COc1cccc(Cn2ncc3c4sc(B(O)O)cc4n(C)c3c2=O)c1	.	.	9.47µM*	.	.	.
O=C(CCc1ccc(S(=O)(=O)N2CCOCC2)cc1)N/N=C/c1ccc(F)cc1F	-5.5%	-1.0%	2.6%	i	1.5	-3.3%
O=C(O)CCCCn1c(SCC(=O)Nc2ccccc2C(F)(F)F)nc2ccsc2c1=O	0.2%	4.6%	4.0%	-5.8%	-99.2*	2.2%
SMILES	WRN helicase inh	FEN1 inh	APEX1 inh	RECQ1 helicase	PI5P4K alpha inh	BLM inh
CN(C)/C=C/c1[nH]c(=O)[nH]c(=O)c1[N+](=O)[O-]	-5.5%	-18.7%	20.0%	1.1%	-79.5*	-1.6%
CN[C@H](C)CCC=C(C)C	.	-17.8%	.	.	.	0.5%
N#CC1=C(N)Oc2ccc3ccc(O)cc3c2C1c1cccnc1 (configuration not stated)	-18.9%	-13.5%	-4.0%	-5.1%	.	-4.6%
Clc1ccc(Cn2c(/C=C/c3ccco3)nc3ccccc32)cc1	-32.6%	-16.7%	-2.8%	-29.2%	-78.5*	-7.5%
Cc1ccccc1NS(=O)(=O)c1ccc2[nH]cc(C(=O)N(C)Cc3ccco3)c(=O)c2c1	-24.4%	-1.7%	35.5µM*	31.6µM*	-13.8	-2.3%
CNCc1ccccc1Sc1ccc(O)c(O)c1	?	?	31.6µM*	?	?	-1.8%
Oc1nc(Nc2ccc(F)cc2)sc1/C=C1\C=Nc2ccccc21	-5.0%	-10.3%	-0.2%	i	?	-10.0%
Cc1ccc2nc(/C(C#N)=C\c3ccc(Oc4ccc(C(F)(F)F)cc4[N+](=O)[O-])cc3)[nH]c2c1	56.2µM*	-22.4%	2.7%	5.0%	-9.0	-16.0%
CN(c1cccc(Cl)c1)S(=O)(=O)c1cccc(C(=O)Nc2ccc3c(c2)CCC3)c1	0.1%	0.7%	6.0%	10.9%	0.2	-12.8%
COc1ccc2ccccc2c1C1CC(=O)N2CN(C)CSC2=C1C#N (configuration not stated)	-30.3%	0.3%	-0.8%	-4.0%	-84.2*	-0.8%
NS(=O)(=O)c1ccc(CCNC(=O)C2Cc3ccccc3CN2C(=O)c2ccco2)cc1 (configuration not stated)	-16.9%	7.4%	-4.7%	i	-19.5	-2.7%
O=c1c2c(O)cc(O)cc2oc2c(O)ccc(O[C@H]3O[C@@H](CO)[C@H](O)[C@@H](O)[C@@H]3O)c12	-16.9%	-13.7%	1.4%	.	-56.2*	.
COc1ccc(NC(=O)N(C(C)C)C2CCN(C(C)=O)CC2)c(OC)c1	.	-2.5%	.	.	.	1.2%
O=C1NC(=S)S/C1=C\c1cc2ccccc2nc1N1CCCCC1	8.4%[11.6 µM]	-11.6%	-2.9%	-10.8%	-21.2	-3.8%
CC(=O)c1ccc2noc(-c3ccccc3)c2c1	1.7%	1.7%	9.4%	-1.1%	-3.2	-10.1%
